Measured values taken from PubChem BioAssay AID1159580 (chemical genetic matrix, 2015).
Values joined by “and” are separate entries in the source; they are usually repeats but may differ in a detail not shown here. Identical values can stand only once. The whole screen tested about 5,500 compounds, of which about 2,000 (36%) were called active. Another 18% or so got no clear call; they are omitted. No stated cut-off is given here; in the data, active means normalized growth mostly below about 0.91 (no sharp cut-off); inconclusive means no clear call, values can overlap the other calls; inactive means mostly above about 0.92. The list shows a part of the results.

Assay: chemical genetic growth profiling, strain panel (AID 1159580);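 further: tested at 20 µM; growth read once vehicle control cultures reached saturation at 30 °C; 1 = growth at the plate median or of vehicle wells; lower values mean less growth of the strain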
Conditions: S. cerevisiae deletion strains, growth OD

Measured: normalized growth

CC(=O)Oc1cccc(O)c1
inactive: locus YAL021C, strain ccr4, active compounds read low 1 | locus YAL026C, strain drs2, active compounds read low 1.04 | locus YAL030W, strain snc1, active compounds read low 1.01 | locus YBL061C, strain skt5, active compounds read low 1.02 | locus YBR009C, strain hhf1, active compounds read low 1.01 | locus YBR021W, strain FUR4, active compounds read low 0.973 | locus YBR023C, strain chs3, active compounds read low 1.03 | locus YBR171W, strain sec66, active compounds read low 1.03 | locus YBR229C, strain ROT2, active compounds read low 1 | locus YBR231C, strain swc5, active compounds read low 1.03 | locus YBR279W, strain paf1, active compounds read low 1.02 | locus YCL011C, strain gbp2, active compounds read low 1.02 | locus YCL016C, strain dcc1, active compounds read low 1.01 | locus YCL029C, strain bik1, active compounds read low 1.01 | locus YCL069W, strain vba3, active compounds read low 1.03 | locus YCR088W, strain abp1, active compounds read low 1.02 | locus YDL005C, strain med2, active compounds read low 1.03 | locus YDL035C, strain GPR1, active compounds read low 1.01 | locus YDL040C, strain nat1, active compounds read low 1.02 | locus YDL074C, strain BRE1, active compounds read low 0.996 | locus YDL101C, strain DUN1, active compounds read low 1.01 | locus YDL134C, strain PPH21, active compounds read low 1.01 | locus YDL185W, strain tfp1, active compounds read low 1.03 | locus YDL192W, strain arf1, active compounds read low 1.02 | locus YDR001C, strain nth1, active compounds read low 1.02 | locus YDR069C, strain doa4, active compounds read low 1.03 | locus YDR101C, strain arx1, active compounds read low 0.996 | locus YDR137W, strain rgp1, active compounds read low 1.05 | locus YDR159W, strain sac3, active compounds read low 1.05 | locus YDR162C, strain NBP2, active compounds read low 1.02 | locus YDR195W, strain ref2 1.03 | locus YDR297W, strain sur2, active compounds read low 1.04 | locus YDR318W, strain mcm21, active compounds read low 1.01 | locus YDR334W, strain swr1, active compounds read low 1.01 | locus YDR335W, strain msn5, active compounds read low 1.01 | locus YDR388W, active compounds read low 1.02 | locus YDR392W, strain spt3, active compounds read low 1.01 | locus YDR502C, strain sam2, active compounds read low 1.03 | locus YEL003W, strain gim4, active compounds read low 1.02 | locus YEL037C, strain rad23, active compounds read low 1.02 | locus YEL061C, strain CIN8 (second series), active compounds read low 1.02 | locus YEL061C, strain CIN8, active compounds read low 1.01 | locus YER015W, strain faa2, active compounds read low 1.02 | locus YER110C, active compounds read low 1.03 | locus YER111C, strain swi4, active compounds read low 1.02 | locus YER155C, strain BEM2 (second series), active compounds read low 1.02 | locus YER155C, strain BEM2, active compounds read low 0.996 | locus YER167W, strain BCK2, active compounds read low 1 | locus YFR010W, strain ubp6, active compounds read low 1.04 | locus YGL078C, strain dbp3, active compounds read low 1.02 | locus YGL086W, strain mad1, active compounds read low 0.999 | locus YGL167C, strain pmr1, active compounds read low 1.02 | locus YGL173C, strain kem1, active compounds read low 1.04 | locus YGL227W, strain vid30, active compounds read low 1.02 | locus YGL240W, strain doc1, active compounds read low 1.02 | locus YGL248W, strain PDE1, active compounds read low 1.01 | locus YGL253W, strain hxk2, active compounds read low 1.02 | locus YGR078C, strain PAC10, active compounds read low 1 | locus YGR135W, strain pre9, active compounds read low 1.03 | locus YGR229C, strain SMI1, active compounds read low 1 | locus YGR252W, strain gcn5, active compounds read low 1.06 | locus YHR013C, strain ard1, active compounds read low 1.02 | locus YHR027C, strain rpn1, active compounds read low 1.02 | locus YHR030C, strain SLT2, active compounds read low 1.01 and 0.949 | locus YHR079C, strain IRE1 (second series), active compounds read low 1.01 | locus YHR079C, strain IRE1, active compounds read low 0.967 | locus YHR094C, strain hxt1, active compounds read low 1.01 | locus YHR129C, strain ARP1, active compounds read low 1.01 | locus YHR142W, strain chs7, active compounds read low 1.03 | locus YHR200W, strain rpn10, active compounds read low 1.02 | locus YIL066C, strain RNR3, active compounds read low 1 | locus YIL073C, strain SPO22, active compounds read low 1.04 | locus YIL125W, strain kgd1, active compounds read low 1.01 | locus YIR030C, strain dcg1, active compounds read low 1.01 | locus YJL092W, strain hpr5, active compounds read low 1.02 | locus YJL095W, strain BCK1 (second series), active compounds read low 1.02 | locus YJL095W, strain BCK1, active compounds read low 1.01 and 0.974 | locus YJL115W, strain asf1, active compounds read low 1.01 | locus YJL129C, strain trk1, active compounds read low 1.04 | locus YJL134W, strain LCB3, active compounds read low 1.01 | locus YJL154C, strain vps35, active compounds read low 1.02 | locus YJL164C, strain tpk1, active compounds read low 1.01 | locus YJL166W, strain qcr8, active compounds read low 1.03 | locus YJL168C, strain set2, active compounds read low 1.02 | locus YJL187C, strain SWE1 (second series), active compounds read low 1.01 | locus YJL187C, strain SWE1, active compounds read low 1.02 | locus YJR043C, strain POL32, active compounds read low 0.999 | locus YJR066W, strain TOR1, active compounds read low 0.96
